Results: PubChem BioAssay (NCI)
Compounds without any hit were thinned out: in the full panel of roughly 83,000, 20% have a hit.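 Single-concentration screen, 48 h exposure, 96-well plates. Endpoint: percent growth. Below 10 = active.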 Values without a mark were called inactive. Active and inactive are the calls of the source.

system: MDA-MB-435 melanoma; test: NCI-60 one-dose screen, 48 h (100 = growth as untreated, 0 = no growth, -100 = all killed); details: 10 µM unless noted

First: COc1ccc(-c2c(N)n[nH]c2-c2cc3c(c(OC)c2OC)OCO3)cc1
Second: COc1cc(-c2nc(-c3nc4ccc(Cl)cc4[nH]3)cc3c2[nH]c2ccccc23)cc(OC)c1OC
The growth of the first is higher: 106% for the first, 75.5% for the second.

Going from Clc1ccc(-c2nc3ccccc3s2)cc1Cl to O=c1c2sc3ncccc3c2nnn1-c1ccccc1, the growth falls from 121% to 101%.

First: Fc1ccc(CNCCNc2ncnc3c2cnn3-c2ccccc2)cc1
Second: O=S(=O)(NCCNc1nccc(-c2c(-c3ccc(F)cc3)nc3sccn23)n1)c1ccc(F)cc1
The growth of the first is higher: 95.4% for the first, 55% for the second.

Compared with COc1ccc(-n2c(=O)sc3c(Cl)nc(C)nc32)c(OC)c1, COc1ccc(-n2c(=S)sc3c(Cl)nc(C)nc32)c(OC)c1 is lower in growth: 69.5% for the first, 30.9% for the second.

Compared with O=C(O)c1nc(-c2ccccc2)oc1N1CCOCC1, Cc1cc(N)n(S(=O)(=O)c2oc(-c3ccccc3)nc2C#N)n1 is lower in growth: 97.5% for the first, 91.8% for the second.

First: Cn1c(=O)c2[nH]c(C3CC=CCC3)nc2n(C)c1=O (stereo unspecified)
Second: COc1ccc(Nc2[nH]n3c(=O)cc(C)nc3c2C(N)=O)c(OC)c1
The growth of the first is lower: 106% for the first, 114% for the second.

First: COc1ccc(C2C=C(c3ccc(N)cc3)N=C3SC=CN32)cc1OC (stereo unspecified)
Second: COc1ccc(Nc2nn3c(C)cc(C)nc3c2C(=O)Nc2ccc(C)cc2)c(OC)c1
The growth of the first is higher: 106% for the first, 105% for the second.

First: O=S(=O)(NCCNc1nccc(-c2c(-c3ccc(O)cc3)nc3sccn23)n1)c1cccc2ccccc12
Second: Cc1ccc(S(=O)(=O)NCCNc2nccc(-c3c(-c4ccc(O)cc4)nc4sccn34)n2)cc1
The growth of the first is higher: 106% for the first, 86.4% for the second.

First: Cc1ccc(S(=O)(=O)c2nc(-c3ccccc3)oc2S(C)(=O)=O)cc1
Second: CCOC(=O)c1cn2c3c(cc(C)cc3c1=O)C(=O)/C(=C/c1ccccc1)C2
The growth of the first is lower: 59.4% for the first, 107% for the second.

Compared with O=C(O)/C=C/C(=O)c1ccc(Cl)cc1, CN(C)CC(C(=O)c1ccccc1)c1ccccc1 (stereo unspecified) is lower in growth: 121% for the first, 23.1% for the second.

Going from NC(=O)CCCN1C/C(=C\c2ccccc2)C(=O)c2ccccc21 to Cc1c(C(N)=O)sc2c1c(=O)n(Cc1ccccc1)c1nnc(Nc3ccccc3)n21, the growth rises from 101% to 103%.

Going from Fc1ccc(Nc2nc(NCCNc3ccnc4cc(Cl)ccc34)nc(N3CCOCC3)n2)cc1 to CN(C)c1oc(C2OC2c2ccccc2)nc1C#N (stereo unspecified), the growth rises from 28.2% to 101%.

With COc1cc(-c2nn(-c3cccc(NC(=O)c4cccc(C(F)(F)F)c4)c3)cc2-c2ccncc2)ccc1Cl the growth was -39.6% (active).
For COc1ccc(/C=C2\CN(Cc3cn(CCNc4ccnc5cc(Cl)ccc45)nn3)C/C(=C\c3ccc(OC)c(OC)c3)C2=O)cc1OC, the growth was -5.87% (active).
COc1ccc(C2=Nn3c(nnc3-n3nc(C)cc3C)SC2)cc1 was tested, and the growth was -16.1% (active).
In the case of COc1ccc(-c2cc3c(OC)c(OC)c(OC)cc3oc2=O)cc1, the growth is reported as -17.1% (active).
COc1ccc(OC)c(C2OC(c3ccc4ccccc4c3O)=NN2C(C)=O)c1 (stereo unspecified) was tested, and the growth was 8.75% (active).
For Cc1ccc(NS(=O)(=O)c2cc(C)ccc2C)cc1, the growth was -24% (active).
COc1cc(-c2nn(-c3cccc(NC(=O)c4ccccc4)c3)cc2-c2ccncc2)ccc1Cl was tested, and the growth was -57.9% (active).
O=C(Nc1cccc(-n2cc(-c3ccncc3)c(-c3ccc(Cl)c(O)c3)n2)c1)Nc1ccc(Cl)c(Cl)c1 was tested, and the growth was 9.98% (active).
With O=C(Nc1ccc2c(c1)OCCO2)C(=O)c1c[nH]c2ccccc12 the growth was -29.1% (active).
CCCCCCCC/C=C/CCCCCCCC1=NC(C)(C)CN1C(C)(C)CO was tested, and the growth was -18.9% (active).
With COc1cc(-c2nn(-c3cccc(NC(=O)c4ccc(Cl)c(C(F)(F)F)c4)c3)cc2-c2ccncc2)ccc1Cl the growth was -26.8% (active).
CCCCCCCC[C@@H](O)CC(=O)N[C@@H](CC(N)=O)C(=O)N[C@@H](CCC(N)=O)C(=O)N[C@@H](CC(=O)c1cc(C)cc(O)c1C(=O)c1c(O)cccc1O)CC(C)C was tested, and the growth was -39.6% (active).
COc1cc(/C(C#N)=C/c2ccc3c(c2OC)OCO3)cc2c1OCO2 was tested, and the growth was -39.4% (active).

system: SW-620 colon; test: as above; details: 10 µM unless noted

First: COc1ccc(-c2c(N)n[nH]c2-c2cc3c(c(OC)c2OC)OCO3)cc1
Second: COc1ccc(-c2cc3c(OC)c(OC)c(OC)cc3oc2=O)cc1
The growth of the first is higher: 101% for the first, 25.1% for the second.

Going from COc1cc(-c2nn(-c3cccc(NC(=O)c4cccc(C(F)(F)F)c4)c3)cc2-c2ccncc2)ccc1Cl to COc1cc(-c2nn(-c3cccc(NC(=O)c4ccc(Cl)c(C(F)(F)F)c4)c3)cc2-c2ccncc2)ccc1Cl, the growth rises from 36% to 36.1%.

First: Clc1ccc(-c2nc3ccccc3s2)cc1Cl
Second: O=c1c2sc3ncccc3c2nnn1-c1ccccc1
The growth of the first is lower: 82.6% for the first, 109% for the second.

Fc1ccc(CNCCNc2ncnc3c2cnn3-c2ccccc2)cc1 and O=S(=O)(NCCNc1nccc(-c2c(-c3cccc(O)c3)nc3sccn23)n1)c1ccc(F)cc1 are the same in growth: 103% for the first, 103% for the second.

Compared with COc1ccc(-n2c(=O)sc3c(Cl)nc(C)nc32)c(OC)c1, COc1ccc(-n2c(=S)sc3c(Cl)nc(C)nc32)c(OC)c1 is lower in growth: 74.8% for the first, 45.4% for the second.

Going from O=C(O)c1nc(-c2ccccc2)oc1N1CCOCC1 to Cc1cc(N)n(S(=O)(=O)c2oc(-c3ccccc3)nc2C#N)n1, the growth falls from 96% to 48.9%.

Going from Cn1c(=O)c2[nH]c(C3CC=CCC3)nc2n(C)c1=O (stereo unspecified) to COc1ccc(Nc2[nH]n3c(=O)cc(C)nc3c2C(N)=O)c(OC)c1, the growth falls from 101% to 93.3%.

Compared with COc1ccc(C2C=C(c3ccc(N)cc3)N=C3SC=CN32)cc1OC (stereo unspecified), COc1ccc(OC)c(C2OC(c3ccc4ccccc4c3O)=NN2C(C)=O)c1 (stereo unspecified) is lower in growth: 112% for the first, 54.5% for the second.

Compared with O=S(=O)(NCCNc1nccc(-c2c(-c3ccc(O)cc3)nc3sccn23)n1)c1cccc2ccccc12, Cc1ccc(S(=O)(=O)NCCNc2nccc(-c3c(-c4ccc(O)cc4)nc4sccn34)n2)cc1 is higher in growth: 107% for the first, 126% for the second.

Going from O=S(=O)(NCCNc1nccc(-c2c(-c3ccc(F)cc3)nc3sccn23)n1)c1ccc(F)cc1 to Fc1ccc(Nc2nc(NCCNc3ccnc4cc(Cl)ccc34)nc(N3CCOCC3)n2)cc1, the growth falls from 90.8% to 47.1%.

Going from COc1ccc(C2=Nn3c(nnc3-n3nc(C)cc3C)SC2)cc1 to COc1ccc(Nc2nn3c(C)cc(C)nc3c2C(=O)Nc2ccc(C)cc2)c(OC)c1, the growth rises from 21.7% to 105%.

First: O=C(O)/C=C/C(=O)c1ccc(Cl)cc1
Second: NC(=O)CCCN1C/C(=C\c2ccccc2)C(=O)c2ccccc21
The growth of the first is higher: 108% for the first, 97.6% for the second.

Compared with C=C1CCC[C@]2(C)CCC[C@H](C)[C@@H](OC(C)=O)[C@@H]3OC(=O)C(=C)[C@@H]3C[C@H]1O2, O=C(Nc1ccc2c(c1)OCCO2)C(=O)c1c[nH]c2ccccc12 is lower in growth: 80.8% for the first, 18% for the second.

Going from Cc1ccc(NS(=O)(=O)c2cc(C)ccc2C)cc1 to CCOC(=O)c1cn2c3c(cc(C)cc3c1=O)C(=O)/C(=C/c1ccccc1)C2, the growth rises from 19.9% to 101%.

Going from COc1cc(-c2nn(-c3cccc(NC(=O)c4ccccc4)c3)cc2-c2ccncc2)ccc1Cl to O=C(Nc1cccc(-n2cc(-c3ccncc3)c(-c3ccc(Cl)c(O)c3)n2)c1)Nc1ccc(Cl)c(Cl)c1, the growth rises from 18.4% to 24.5%.

First: COc1cc(-c2nc(-c3nc4ccc(Cl)cc4[nH]3)cc3c2[nH]c2ccccc23)cc(OC)c1OC
Second: COc1cc(/C(C#N)=C/c2ccc3c(c2OC)OCO3)cc2c1OCO2
The growth of the first is higher: 96.2% for the first, 19.8% for the second.

First: Cc1c(C(N)=O)sc2c1c(=O)n(Cc1ccccc1)c1nnc(Nc3ccccc3)n21
Second: CN(C)c1oc(C2OC2c2ccccc2)nc1C#N (stereo unspecified)
The growth of the first is higher: 108% for the first, 94.3% for the second.

In the case of CCCCCCCC[C@@H](O)CC(=O)N[C@@H](CC(N)=O)C(=O)N[C@@H](CCC(N)=O)C(=O)N[C@@H](CC(=O)c1cc(C)cc(O)c1C(=O)c1c(O)cccc1O)CC(C)C, the growth is reported as 18.3%.

For COc1ccc(/C=C2\CN(Cc3cn(CCNc4ccnc5cc(Cl)ccc45)nn3)C/C(=C\c3ccc(OC)c(OC)c3)C2=O)cc1OC, the growth was 0.355% (active).
With Cc1ccc(S(=O)(=O)c2nc(-c3ccccc3)oc2S(C)(=O)=O)cc1 the growth was -29.2% (active).
CCCCCCCC/C=C/CCCCCCCC1=NC(C)(C)CN1C(C)(C)CO was tested, and the growth was -85.1% (active).
With CN(C)CC(C(=O)c1ccccc1)c1ccccc1 (stereo unspecified) the growth was -61.9% (active).
